Assay [1] is described as follows: ATG_GLI_CIS: Attagene CIS-FACTORIAL HepG2 Assay for human Zinc Finger Protein GLI1 (AID 2282945). The following applies: HepG2, Attagene cis-factorial reporter mRNA, GLI element; actives raise or lower the signal. The gist of the method: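 HepG2 cells transiently transfected with cis-promoter multiplexed reporter units report endogenous transcription factor activity. After 24 h chemical exposure, reporter mRNA was quantified by RT-PCR, 6-FAM labelling, HpaI digestion and capillary electrophoresis, with bidirectional fitting against DMSO.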

The nature of assay [2]: ATG_GRE_CIS: Attagene CIS-FACTORIAL HepG2 Assay for human Glucocorticoid Response Elements (GRE) (AID 2282947). The following applies: HepG2 GRE cis-reporter, Attagene multiplex mRNA; actives raise or lower the signal. The gist of the method:
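HepG2, transient cis-reporter transfection, 24 h. Reporter mRNA: RT-PCR then CE, fluorescence. Fit both directions vs DMSO.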

The nature of assay [3]: ATG_ISRE_CIS: Attagene CIS-FACTORIAL HepG2 Assay for human Interferon Regulatory Factor 1 (IRF1) binding to an Interferon-Stimulated Response Element (ISRE) (AID 2282948). Conditions: HepG2 ISRE cis-reporter (Attagene), mRNA transcription readout; actives raise or lower the signal. The gist of the method:
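Read-out: fluorescent RT-PCR products resolved by capillary electrophoresis, reporting endogenous transcription factor activity via ISRE-driven reporter mRNA in transfected HepG2 cells dosed for 24 h; gain or loss fitted relative to DMSO.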

Assay [4] is described as follows: ATG_M_06_CIS: Attagene CIS-FACTORIAL HepG2 Assay for M06 Transcription Factor (Internal Marker) (AID 2282950). The following applies: HepG2 Attagene CIS-FACTORIAL M06 internal marker reporter; actives raise or lower the signal. The gist of the method:
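Serves as a background control readout. Transfected HepG2 exposed to compounds for 24 h, then reporter transcripts quantified by fluorescent RT-PCR and capillary electrophoresis. Both directions fitted against DMSO baseline.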

Assay [5] concerns the target Hypoxia-inducible factor 1-alpha (Homo sapiens) (UniProt Q16665). The assay is described as follows: ATG_HIF1a_CIS: Attagene CIS-FACTORIAL HepG2 Assay for human Hypoxia Inducible Factor 1 (HIF1A) (AID 2282951). Conditions: HepG2 Attagene cis-factorial HIF1a reporter transcription; actives raise or lower the signal. In a few lines: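 Endogenous-TF cis reporter readout, human HepG2 cells, 24 h incubation; mRNA detected via RT-PCR and capillary electrophoresis fluorescence; DMSO-normalised bidirectional fitting.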

Assay [6] addresses Hepatocyte nuclear factor 6 (Homo sapiens) (UniProt Q9UBC0). The assay is described as follows: ATG_HNF6_CIS: Attagene CIS-FACTORIAL HepG2 Assay for human Hepatocyte Nuclear Factor 6 (HNF6) (AID 2282952). The following applies: HepG2 Attagene cis-factorial HNF6 reporter transcription; actives raise or lower the signal. In a few lines:
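Endogenous factor activity read in transiently transfected HepG2 via promoter-regulated reporter transcripts. RNA harvested 24 h post-dosing, reverse-transcribed, PCR-amplified, FAM-labelled, HpaI-digested and resolved by capillary electrophoresis; fitted in both directions against DMSO.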

Assay [7] addresses Heat shock factor protein 1 (Homo sapiens) (UniProt Q00613). The assay can be described thus: ATG_HSE_CIS: Attagene CIS-FACTORIAL HepG2 Assay for human Heat Shock Transcription Factor 1 (HSE) (AID 2282953). The following applies: HepG2 HSE cis-reporter, Attagene RNA transcription; actives raise or lower the signal. The gist of the method: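 Endogenous transcription factor activity in transiently transfected HepG2, read as reporter mRNA by RT-PCR with fluorescent capillary electrophoresis after 24 h. Gain or loss of signal fitted versus DMSO baseline.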

A short description of assay [8]: ATG_MRE_CIS: Attagene CIS-FACTORIAL HepG2 Assay for human Metal Responsive Element (MRE) (AID 2282954). Conditions: HepG2 MRE cis-reporter transcription, Attagene multiplex; actives raise or lower the signal. The gist of the method:
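Readout: capillary electrophoresis of 6-FAM-labelled, HpaI-digested RT-PCR reporter products. System: HepG2 cells carrying transient multiplexed cis reporters, dosed 24 h. Analysis: bidirectional fit, DMSO baseline.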

The target in assay [9] is Paired box protein Pax-6 (Homo sapiens) (UniProt P26367). The assay is described as follows: ATG_Pax6_CIS: Attagene CIS-FACTORIAL HepG2 Assay for human Paired Box 6 (PAX6) (AID 2282956). The following applies: HepG2 CIS-FACTORIAL PAX6 reporter transcription, RNA readout; actives raise or lower the signal. In a few lines:
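Readout: reporter transcript fluorescence after RT-PCR and capillary electrophoresis. Cells: HepG2, transiently transfected with cis-regulated MRTUs. Exposure 24 h. Gain or loss of signal fitted bidirectionally relative to DMSO.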

Assay [10] is described as follows: ATG_PXRE_CIS: Attagene CIS-FACTORIAL HepG2 Assay for human Pregnane X Receptor Element (PXRE) (AID 2282957). The following applies: HepG2 Attagene CIS-FACTORIAL PXRE reporter, mRNA; actives raise or lower the signal. The gist of the method:
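Reporter transcripts under endogenous PXR-responsive cis-regulation quantified from total RNA of transfected HepG2 cells 24 h post-dosing, via RT-PCR with fluorescent primer extension and capillary electrophoresis. Gain or loss of signal fitted against DMSO baseline.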

Assay [11] can be described thus: ATG_Sox_CIS: Attagene CIS-FACTORIAL HepG2 Assay for human SRY-box transcription factor (SOX) (AID 2282960). Conditions: HepG2 Attagene cis-factorial SOX reporter, mRNA; actives raise or lower the signal. In a few lines:
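Using transiently transfected HepG2 cells, reporter transcription driven by cis elements was assessed 24 h after dosing. Signal was fluorescence of capillary-separated RT-PCR products, with DMSO defining baseline activity.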

The target in assay [12] is Transcription factor Sp1 (Homo sapiens) (UniProt P08047). The assay can be described thus: ATG_Sp1_CIS: Attagene CIS-FACTORIAL HepG2 Assay for human Specificity Protein 1 (Sp1) (AID 2282961). The following applies: HepG2 Sp1 cis-reporter transcription, actives raise or lower the signal. The gist of the method: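 After transient transfection of HepG2 cells with cis-promoter reporter units and 24 h chemical treatment, reporter transcripts were quantified by RT-PCR and capillary electrophoresis fluorescence. Gain- and loss-of-signal fitted against DMSO.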
Sequence of Transcription factor Sp1 (Homo sapiens) (P08047 whole entry, looked up): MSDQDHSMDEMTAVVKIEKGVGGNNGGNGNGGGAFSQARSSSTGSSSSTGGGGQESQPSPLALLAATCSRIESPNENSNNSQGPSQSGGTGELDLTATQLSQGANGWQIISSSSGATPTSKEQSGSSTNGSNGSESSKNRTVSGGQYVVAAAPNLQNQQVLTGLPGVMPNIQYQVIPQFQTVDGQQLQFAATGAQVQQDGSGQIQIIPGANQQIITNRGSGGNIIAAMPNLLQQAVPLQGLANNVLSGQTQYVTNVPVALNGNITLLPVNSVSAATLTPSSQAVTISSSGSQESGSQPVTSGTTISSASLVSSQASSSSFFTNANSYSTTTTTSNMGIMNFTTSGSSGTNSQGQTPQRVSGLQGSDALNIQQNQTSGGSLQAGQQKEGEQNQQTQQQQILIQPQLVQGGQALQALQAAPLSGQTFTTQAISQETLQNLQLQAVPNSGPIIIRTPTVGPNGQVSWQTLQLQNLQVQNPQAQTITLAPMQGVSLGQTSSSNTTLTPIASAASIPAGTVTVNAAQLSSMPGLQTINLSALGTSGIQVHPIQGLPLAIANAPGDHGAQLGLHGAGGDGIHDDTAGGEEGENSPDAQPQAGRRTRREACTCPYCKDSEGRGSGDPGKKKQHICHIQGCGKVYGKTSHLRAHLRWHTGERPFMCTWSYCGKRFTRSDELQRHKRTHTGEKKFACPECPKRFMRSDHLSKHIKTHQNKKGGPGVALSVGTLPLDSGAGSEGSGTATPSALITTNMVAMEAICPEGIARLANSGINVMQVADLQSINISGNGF

The nature of assay [13]: ATG_SREBP_CIS: Attagene CIS-FACTORIAL HepG2 Assay for human Sterol Regulatory Element Binding (SREBP) (AID 2282962). The following applies: HepG2 Attagene cis-factorial SREBP reporter, mRNA; actives raise or lower the signal. In a few lines:
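Readout: fluorescent reporter-transcript peaks resolved by capillary electrophoresis after RT-PCR. Cells were human HepG2 carrying transfected cis-promoter reporter constructs, dosed for 24 h. Gain or loss of signal was fitted against DMSO controls.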

Assay [14] addresses Signal transducer and activator of transcription 3 (Homo sapiens) (UniProt P40763). The assay is described as follows: ATG_STAT3_CIS: Attagene CIS-FACTORIAL HepG2 Assay for human Signal Transducer and Activator of Transcription 3 (STAT3) (AID 2282963). The following applies: HepG2, Attagene cis-factorial STAT3 reporter transcription; actives raise or lower the signal. The gist of the method: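 Uses human liver HepG2 transiently carrying cis-regulated reporter transcription units. Following 24 h dosing, reporter mRNA induction was detected by RT-PCR and capillary electrophoresis, analysed bidirectionally versus DMSO.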

Assay [15] is described as follows: ATG_M_32_CIS: Attagene CIS-FACTORIAL HepG2 Assay for M32 Transcription Factor (Internal Marker) (AID 2282949).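 Note: background control marker of the multiplexed CIS panel rather than a real target.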 Conditions: HepG2 Attagene cis-factorial M32 reporter, mRNA; actives raise or lower the signal. In a few lines: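 Using DMSO as baseline, bidirectional curve fits were applied to reporter mRNA signals. These came from transiently transfected HepG2 cells exposed for 24 h, with RNA analysed by RT-PCR, FAM primer extension, HpaI digestion and CE.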

The nature of assay [16]: ATG_PBREM_CIS: Attagene CIS-FACTORIAL HepG2 Assay for human Phenobarbital-responsive Enhancer Module (PBREM) (AID 2282955). The following applies: HepG2 PBREM cis-reporter, Attagene multiplexed transcription; actives raise or lower the signal. The gist of the method: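 Readout: reporter mRNA, fluorescent RT-PCR fragments separated by capillary electrophoresis. System: HepG2 transiently transfected with cis-regulated reporter units. Exposure: 24 h. Analysis: bidirectional, DMSO baseline.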

The nature of assay [17]: ATG_PPRE_CIS: Attagene CIS-FACTORIAL HepG2 Assay for human Peroxisome Proliferator-activated Response Element (PPRE) (AID 2282958). The following applies: HepG2 PPRE cis-element reporter, Attagene transcription factor profiling; actives raise or lower the signal. In a few lines: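 After human HepG2 hepatoma cells were transiently transfected with cis-promoter reporter constructs, they were exposed to test chemicals for 24 hours. Reporter RNA was then reverse-transcribed, PCR-amplified, FAM-labeled, HpaI-digested and quantified by capillary electrophoresis.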

A short description of assay [18]: ATG_RORE_CIS: Attagene CIS-FACTORIAL HepG2 Assay for human RAR-related Orphan Receptor Element (RORE) (AID 2282959). Conditions: HepG2 Attagene cis-factorial RORE reporter, mRNA; actives raise or lower the signal. In a few lines: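 Measured here: transcript induction of a cis-regulated reporter in HepG2 cells transiently transfected via FuGene 6. After 24 h, RNA was processed by RT-PCR and fluorescent capillary electrophoresis; DMSO defined baseline activity.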

A short description of assay [19]: ATG_TA_CIS: Attagene CIS-FACTORIAL HepG2 Assay for human TA Basal Promoter (AID 2282964). The following applies: HepG2 Attagene CIS-factorial TA basal promoter reporter; actives raise or lower the signal. The gist of the method: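 Background-control readout: TA basal promoter reporter mRNA, fitted in both directions relative to DMSO. Measured by RT-PCR and capillary electrophoresis 24 hours after treating HepG2 human liver cells transiently carrying multiplexed cis-regulated reporter constructs.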

Molecules are shown by their SMILES. Calls of active or inactive are those of the source. Rule for the calls: active = hit-call score of the fitted dose curve at least 0.9, where 1 is the maximum; inactive = score below 0.9.

Seven compounds from PubChem BioAssay (EPA / NIEHS) can be followed below.

Sequence of Hypoxia-inducible factor 1-alpha (Homo sapiens) (Q16665 whole entry, looked up): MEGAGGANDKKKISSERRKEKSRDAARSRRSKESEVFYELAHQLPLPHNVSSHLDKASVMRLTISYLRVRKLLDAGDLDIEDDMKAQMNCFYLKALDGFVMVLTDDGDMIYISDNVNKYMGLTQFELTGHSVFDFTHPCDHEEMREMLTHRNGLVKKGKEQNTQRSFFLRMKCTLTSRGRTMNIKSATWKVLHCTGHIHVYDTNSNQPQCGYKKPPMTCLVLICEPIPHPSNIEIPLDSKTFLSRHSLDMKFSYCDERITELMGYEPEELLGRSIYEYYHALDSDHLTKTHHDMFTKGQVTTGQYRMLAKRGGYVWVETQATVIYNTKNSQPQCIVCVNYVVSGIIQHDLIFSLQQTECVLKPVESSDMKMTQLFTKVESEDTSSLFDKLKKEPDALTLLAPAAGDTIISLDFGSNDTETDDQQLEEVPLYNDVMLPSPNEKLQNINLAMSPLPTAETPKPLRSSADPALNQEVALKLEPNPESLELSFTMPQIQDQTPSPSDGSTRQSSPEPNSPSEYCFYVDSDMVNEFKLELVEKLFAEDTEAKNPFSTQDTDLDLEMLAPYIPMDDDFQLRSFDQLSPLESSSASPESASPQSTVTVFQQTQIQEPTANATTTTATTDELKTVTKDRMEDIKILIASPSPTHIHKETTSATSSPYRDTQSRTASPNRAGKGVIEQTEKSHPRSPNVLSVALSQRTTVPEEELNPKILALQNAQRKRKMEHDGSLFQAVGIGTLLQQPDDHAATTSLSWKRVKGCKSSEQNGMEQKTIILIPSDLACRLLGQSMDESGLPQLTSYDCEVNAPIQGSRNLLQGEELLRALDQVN
Sequence of Signal transducer and activator of transcription 3 (Homo sapiens) (P40763 whole entry, looked up): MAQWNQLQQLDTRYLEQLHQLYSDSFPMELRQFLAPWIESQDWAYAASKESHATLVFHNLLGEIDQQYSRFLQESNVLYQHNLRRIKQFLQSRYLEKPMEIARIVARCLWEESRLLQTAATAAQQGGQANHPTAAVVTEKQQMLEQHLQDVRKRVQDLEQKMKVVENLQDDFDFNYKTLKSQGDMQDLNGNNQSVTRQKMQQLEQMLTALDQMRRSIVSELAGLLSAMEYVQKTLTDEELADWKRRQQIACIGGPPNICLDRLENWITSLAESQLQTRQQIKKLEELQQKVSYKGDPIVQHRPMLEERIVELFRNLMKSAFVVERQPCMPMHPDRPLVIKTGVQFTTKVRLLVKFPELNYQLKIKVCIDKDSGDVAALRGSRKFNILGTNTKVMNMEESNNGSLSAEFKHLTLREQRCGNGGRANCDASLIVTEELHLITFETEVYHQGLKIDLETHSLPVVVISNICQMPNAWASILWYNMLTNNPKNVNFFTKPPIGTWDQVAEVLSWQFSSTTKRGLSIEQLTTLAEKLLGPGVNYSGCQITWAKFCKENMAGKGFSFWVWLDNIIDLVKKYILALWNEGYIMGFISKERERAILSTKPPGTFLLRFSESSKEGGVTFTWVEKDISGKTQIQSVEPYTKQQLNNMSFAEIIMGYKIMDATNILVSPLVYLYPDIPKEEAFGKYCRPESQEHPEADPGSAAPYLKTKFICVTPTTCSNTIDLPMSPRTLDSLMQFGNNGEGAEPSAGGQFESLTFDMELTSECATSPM
Sequence of Hepatocyte nuclear factor 6 (Homo sapiens) (Q9UBC0 whole entry, looked up): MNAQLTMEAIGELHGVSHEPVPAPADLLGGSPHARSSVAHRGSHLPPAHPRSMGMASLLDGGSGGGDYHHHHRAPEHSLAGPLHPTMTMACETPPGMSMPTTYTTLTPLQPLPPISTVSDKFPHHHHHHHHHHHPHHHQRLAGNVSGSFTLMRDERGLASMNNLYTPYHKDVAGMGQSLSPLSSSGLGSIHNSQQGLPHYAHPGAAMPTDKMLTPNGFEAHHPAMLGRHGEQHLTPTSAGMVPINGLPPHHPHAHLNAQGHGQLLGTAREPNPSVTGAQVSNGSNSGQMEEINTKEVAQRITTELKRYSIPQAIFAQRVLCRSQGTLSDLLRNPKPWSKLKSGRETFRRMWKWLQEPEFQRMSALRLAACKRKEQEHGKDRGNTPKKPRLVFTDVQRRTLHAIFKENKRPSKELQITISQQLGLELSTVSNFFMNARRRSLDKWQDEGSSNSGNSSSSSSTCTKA
Sequence of Paired box protein Pax-6 (Homo sapiens) (P26367 whole entry, looked up): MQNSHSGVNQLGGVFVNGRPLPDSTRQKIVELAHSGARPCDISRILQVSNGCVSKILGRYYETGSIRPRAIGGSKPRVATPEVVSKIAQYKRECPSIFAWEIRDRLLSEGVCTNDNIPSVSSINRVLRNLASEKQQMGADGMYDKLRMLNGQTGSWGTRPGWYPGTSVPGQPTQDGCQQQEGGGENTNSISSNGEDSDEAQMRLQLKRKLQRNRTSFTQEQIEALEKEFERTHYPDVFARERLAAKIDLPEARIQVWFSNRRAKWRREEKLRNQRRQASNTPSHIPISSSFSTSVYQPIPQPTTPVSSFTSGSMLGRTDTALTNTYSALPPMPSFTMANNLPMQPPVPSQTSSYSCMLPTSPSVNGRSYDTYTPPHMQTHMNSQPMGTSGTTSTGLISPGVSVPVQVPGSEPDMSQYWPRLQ
Sequence of Heat shock factor protein 1 (Homo sapiens) (Q00613 whole entry, looked up): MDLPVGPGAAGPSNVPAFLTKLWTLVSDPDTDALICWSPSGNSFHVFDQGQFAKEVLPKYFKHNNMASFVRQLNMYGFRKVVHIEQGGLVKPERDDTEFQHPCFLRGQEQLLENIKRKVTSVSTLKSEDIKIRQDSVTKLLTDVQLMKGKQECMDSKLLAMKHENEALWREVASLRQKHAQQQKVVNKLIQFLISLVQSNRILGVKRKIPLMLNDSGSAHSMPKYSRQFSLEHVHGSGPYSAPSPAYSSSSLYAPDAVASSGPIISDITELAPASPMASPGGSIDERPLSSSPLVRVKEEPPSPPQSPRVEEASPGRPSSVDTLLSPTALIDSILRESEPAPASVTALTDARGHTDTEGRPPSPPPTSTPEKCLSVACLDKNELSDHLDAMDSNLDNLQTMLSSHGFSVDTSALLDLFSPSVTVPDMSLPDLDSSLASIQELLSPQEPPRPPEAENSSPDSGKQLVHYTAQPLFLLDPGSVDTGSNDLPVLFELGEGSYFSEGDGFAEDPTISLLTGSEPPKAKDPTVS

In the case of `CC1CC(=O)CC(C)(C)C1` (stereo not given), the compound was called inactive in assay [1], in [2], in assay [3], in assay [4], in [5] and in assay [6]. The outcome in assay [7], in [8], in assay [9], in assay [10], in [11] and in [12] was inactive. Also, the outcome in [13] and in assay [14] was inactive.

With `COc1cc(O)c(C(=O)c2ccccc2)cc1S(=O)(=O)O`, the result in assay [1], in assay [3], in [15], in assay [4], in [5] and in [6] was inactive. Moreover, the compound was called inactive in [7], in [8], in assay [16], in assay [9], in assay [10] and in assay [17]. For the same compound, the result in [18], in assay [11], in assay [12], in assay [13] and in assay [14] was inactive.

A word on the AC50: it is the midpoint of the concentration-response curve, whichever way the signal moves. For the compound `CCCCC(CC)COC(=O)/C=C/c1ccc(OC)cc1` (stereo not given), the compound was called inactive in assay [1], in [2], in assay [3], in [4], in assay [5] and in assay [6]. For the same compound, the compound was called inactive in [7], in assay [16], in assay [9], in assay [17], in [18] and in assay [11]. For the same compound, the result in assay [12], in [13], in assay [14] and in [19] was inactive. For the same compound, the AC50 in assay [10] is 39.4 µM (active).

For the compound `CC(=O)CCC1=C(C)CCCC1(C)C`, the call in assay [1], in assay [3], in assay [15], in [4], in assay [5] and in assay [6] was inactive. Moreover, the compound was classed as inactive in assay [7], in [8], in assay [16], in [9], in assay [17] and in assay [18]. The call in [11], in [12], in [13], in assay [14] and in assay [19] was inactive. Further, the AC50 in assay [10] is 4.36 µM (active).

Turning to `CC(C)[N+](C)(CCOC(=O)C1c2ccccc2Oc2ccccc21)C(C)C`, the outcome in [1], in [2], in [3], in assay [15], in [6] and in assay [7] was inactive. Moreover, the outcome in [8], in [10], in assay [18], in assay [12], in [13] and in [14] was inactive. Besides, the call in assay [19] was inactive. Moreover, the AC50 in assay [17] was 42.7 µM (active).

Turning to `C=CC(C)(O)CC/C=C(\C)CC` (stereo not given), the compound was called inactive in assay [1], in [2], in [3], in assay [4], in assay [5] and in [6]. In addition, the call in assay [7], in [8], in assay [9], in assay [18], in [11] and in assay [12] was inactive. Moreover, the result in assay [13], in assay [14] and in assay [19] was inactive. Further, the AC50 in assay [10] is 4.25 µM (active).

Turning to `CCCC1CCCC(=O)O1` (stereo not given), the compound was classed as inactive in [1], in [2], in assay [3], in assay [15], in [4] and in assay [6]. The outcome in assay [16], in assay [9], in assay [11], in assay [12], in assay [13] and in assay [14] was inactive. Moreover, the call in [19] was inactive. The AC50 in [17] was 11 µM (active).
